Experimental data reported in the supplement of paper PMC10037445.
Over roughly 2,900 compounds, “NF-kB SEAP reporter activity, fold change vs agonist alone” has its median near 0.99; the highest 2% begin near 2.6. The full list was thinned out, with the highest values kept by preference.

Assays:
[1] = test system: RAW-Dual; experiment: NF-kB SEAP reporter activity, fold change vs agonist alone; cytotoxicity flag (confluency mask): cytotoxic (confluency <70% of control); higher = enhanced NF-kB activity
How it was run: (§1)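 Supernatant from RAW-Dual macrophages was read after 20 hours for IRF by QuantiLuc luminescence and for NF-κB by QuantiBlue absorbance at 620 nm. The cells (50,000 cells/well in DMEM, 384-well plates, 37 °C, 5% CO2) had received 50 nL of library stock by pin tool and, 1 h later, a PRR agonist. Reporter activity is expressed relative to agonist-alone wells as fold change, and wells were flagged cytotoxic if IncuCyte confluency was under 70% of agonist controls in both mask sets.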

[2] = test system: RAW-Dual; experiment: NF-kB SEAP reporter activity, fold change vs agonist alone; higher = enhanced NF-kB activity; details: library stock concentration (final ~1000-fold dilution): 10 mM
How it was run: as §1

[3] = test system: RAW-Dual; experiment: NF-kB SEAP reporter activity, fold change vs agonist alone; cytotoxicity flag (confluency mask): not cytotoxic; higher = enhanced NF-kB activity
How it was run: as §1

[4] = agonist: ODN 1826 (TLR9) 0.5 ug/mL
[5] = agonist: Pam2CSK4 (TLR2/6) 0.1 ug/mL
[6] = agonist: Pam3CSK4 (TLR2/1) 0.1 ug/mL
[7] = cytotoxicity flag (confluency mask): not cytotoxic, agonist: Imiquimod (TLR7) […]
[8] = cytotoxicity flag (confluency mask): not cytotoxic, agonist: MPLA (TLR4) […]
[9] = cytotoxicity flag (confluency mask): cytotoxic (confluency <70% of control), agonist: Imiquimod (TLR7) […]
[10] = cytotoxicity flag (confluency mask): cytotoxic (confluency <70% of control), agonist: MPLA (TLR4) […]

**Q.** For `Cl.Cl.Cn1cc(CNCC2CCN(c3ncc(C(=O)NO)cn3)CC2)c2ccccc21` (library stock concentration (final ~1000-fold dilution): 10 mM), which “NF-kB SEAP reporter activity” value ([1]; agonist: LPS (TLR4) 0.1 ug/mL) is on record?
**A.** The value was 7.01.

**Q.** What about the “NF-kB SEAP reporter activity” value [1, 4] of the same molecule?
**A.** The value was 1.95.

**Q.** And the “NF-kB SEAP reporter activity” value [1, 5]?
**A.** Its value is 1.13.

**Q.** What about the “NF-kB SEAP reporter activity” value [1, 6] of the same molecule?
**A.** The value was 1.93.

**Q.** `COc1ccc(CCC(=O)N(c2nccc3ccccc23)C2CCCNC2)cc1` (stereo not given) was tested. Which “NF-kB SEAP reporter activity” value [2, 7] did it give?
**A.** Its value is 1.07.

**Q.** And the “NF-kB SEAP reporter activity” value [2, 8]?
**A.** The value was 1.29.

**Q.** How did the “NF-kB SEAP reporter activity” value ([3]; agonist: LPS (TLR4) 0.1 ug/mL) turn out when `COc1ccc(CCC(=O)N(c2nccc3ccccc23)C2CCCNC2)cc1` (stereo not given) (library stock concentration (final ~1000-fold dilution): 10 mM) was run?
**A.** The value was 1.05.

**Q.** And the “NF-kB SEAP reporter activity” value [3, 4]?
**A.** Its value is 0.84.

**Q.** And the “NF-kB SEAP reporter activity” value [3, 5]?
**A.** Its value is 1.09.

**Q.** And the “NF-kB SEAP reporter activity” value [3, 6]?
**A.** The value was 1.08.

**Q.** Which results are given for `CS(=O)(=O)c1cccc(CC(NC(=O)c2c(Cl)cc3c(c2Cl)CCN(C(=O)c2ccc4ccoc4c2)C3)C(=O)O)c1` (stereo not given)?
**A.** NF-kB SEAP reporter activity [2, 7]: 0.947; NF-kB SEAP reporter activity [2, 8]: 1.04

**Q.** What does the source list for `CS(=O)(=O)c1cccc(CC(NC(=O)c2c(Cl)cc3c(c2Cl)CCN(C(=O)c2ccc4ccoc4c2)C3)C(=O)O)c1` (stereo not given) (library stock concentration (final ~1000-fold dilution): 10 mM)?
**A.** NF-kB SEAP reporter activity ([3]; agonist: LPS (TLR4) 0.1 ug/mL): 0.994; NF-kB SEAP reporter activity [3, 4]: 1; NF-kB SEAP reporter activity [3, 5]: 1.03; NF-kB SEAP reporter activity [3, 6]: 0.941

**Q.** For `O=[N+]([O-])c1ccc(S(=O)(=O)N2CCN(c3ccnc4cc(Cl)ccc34)CC2)c([N+](=O)[O-])c1`, which “NF-kB SEAP reporter activity” value [2, 9] is on record?
**A.** Its value is 0.787.

**Q.** And the “NF-kB SEAP reporter activity” value [2, 10]?
**A.** Its value is 0.37.

**Q.** What does the source list for `O=[N+]([O-])c1ccc(S(=O)(=O)N2CCN(c3ccnc4cc(Cl)ccc34)CC2)c([N+](=O)[O-])c1` (library stock concentration (final ~1000-fold dilution): 10 mM)?
**A.** NF-kB SEAP reporter activity ([1]; agonist: LPS (TLR4) 0.1 ug/mL): 0.384; NF-kB SEAP reporter activity [1, 4]: 0.333; NF-kB SEAP reporter activity [1, 5]: 0.229; NF-kB SEAP reporter activity [1, 6]: 0.196

**Q.** Which results are given for `Cn1cc(/C=C/C(=O)c2cccc(F)c2)cc1/C=C/C(=O)NO`?
**A.** NF-kB SEAP reporter activity [2, 7]: 0.803; NF-kB SEAP reporter activity [2, 8]: 1.06

**Q.** What does the source list for `COc1cccc(NC(=O)/C=C/c2ccc(Cl)cc2)c1` (library stock concentration (final ~1000-fold dilution): 10 mM)?
**A.** NF-kB SEAP reporter activity ([3]; agonist: LPS (TLR4) 0.1 ug/mL): 1.18; NF-kB SEAP reporter activity [3, 4]: 0.828; NF-kB SEAP reporter activity [3, 5]: 0.682; NF-kB SEAP reporter activity [3, 6]: 0.711

**Q.** For `Cn1cc(/C=C/C(=O)c2cccc(F)c2)cc1/C=C/C(=O)NO` (library stock concentration (final ~1000-fold dilution): 10 mM), which “NF-kB SEAP reporter activity” value ([3]; agonist: LPS (TLR4) 0.1 ug/mL) is on record?
**A.** The value was 1.26.

**Q.** And the “NF-kB SEAP reporter activity” value [3, 4]?
**A.** Its value is 0.787.

**Q.** What about the “NF-kB SEAP reporter activity” value [3, 5] of the same molecule?
**A.** Its value is 0.605.

**Q.** And the “NF-kB SEAP reporter activity” value [3, 6]?
**A.** Its value is 0.528.

**Q.** Which “NF-kB SEAP reporter activity” value [2, 7] does the source give for `COc1cccc(NC(=O)/C=C/c2ccc(Cl)cc2)c1` here?
**A.** Its value is 1.02.

**Q.** What about the “NF-kB SEAP reporter activity” value [2, 8] of the same molecule?
**A.** Its value is 1.04.

**Q.** What does the source list for `O=C(/C=C/c1cccc(S(=O)(=O)Nc2ccccc2)c1)NO` (library stock concentration (final ~1000-fold dilution): 10 mM)?
**A.** NF-kB SEAP reporter activity ([1]; agonist: LPS (TLR4) 0.1 ug/mL): 5.83; NF-kB SEAP reporter activity [1, 4]: 2.3; NF-kB SEAP reporter activity [1, 5]: 0.848; NF-kB SEAP reporter activity [1, 6]: 1.76

**Q.** With `O=C(/C=C/c1cccc(S(=O)(=O)Nc2ccccc2)c1)NO` as the molecule, how does the “NF-kB SEAP reporter activity” value [2, 9] read?
**A.** The value was 2.39.

**Q.** And the “NF-kB SEAP reporter activity” value [2, 10]?
**A.** Its value is 2.58.

**Q.** `CC(=O)Oc1cc2c(s1)CCN(C(C(=O)C1CC1)c1ccccc1F)C2.Cl` (stereo not given) was tested. Which “NF-kB SEAP reporter activity” value [2, 8] did it give?
**A.** The value was 0.869.

**Q.** What does the source list for `CC(=O)Oc1cc2c(s1)CCN(C(C(=O)C1CC1)c1ccccc1F)C2.Cl` (stereo not given) (library stock concentration (final ~1000-fold dilution): 10 mM)?
**A.** NF-kB SEAP reporter activity ([3]; agonist: LPS (TLR4) 0.1 ug/mL): 0.766; NF-kB SEAP reporter activity [3, 4]: 0.821; NF-kB SEAP reporter activity [3, 5]: 0.958; NF-kB SEAP reporter activity [3, 6]: 0.688

**Q.** `C=CC(=O)N1CC/C(=C\c2ccc(F)c([N+](=O)[O-])c2)C(=O)/C(=C/c2ccc(F)c([N+](=O)[O-])c2)C1` was tested. Which “NF-kB SEAP reporter activity” value [2, 7] did it give?
**A.** Its value is 0.151.

**Q.** What about the “NF-kB SEAP reporter activity” value [2, 8] of the same molecule?
**A.** The value was 0.267.

**Q.** What does the source list for `C=CC(=O)N1CC/C(=C\c2ccc(F)c([N+](=O)[O-])c2)C(=O)/C(=C/c2ccc(F)c([N+](=O)[O-])c2)C1` (library stock concentration (final ~1000-fold dilution): 10 mM)?
**A.** NF-kB SEAP reporter activity ([3]; agonist: LPS (TLR4) 0.1 ug/mL): 0.222; NF-kB SEAP reporter activity [3, 4]: 0.198; NF-kB SEAP reporter activity [3, 5]: 0.0699; NF-kB SEAP reporter activity [3, 6]: 0.144

**Q.** How did the “NF-kB SEAP reporter activity” value [2, 7] turn out when `CC1CNC(=O)c2cnn3ccc(nc23)NC(C)c2cc(F)ccc2O1` (stereo not given) was run?
**A.** Its value is 0.753.

**Q.** What about the “NF-kB SEAP reporter activity” value [2, 8] of the same molecule?
**A.** Its value is 0.916.

**Q.** `CC1CNC(=O)c2cnn3ccc(nc23)NC(C)c2cc(F)ccc2O1` (stereo not given) (library stock concentration (final ~1000-fold dilution): 10 mM) was tested. Which “NF-kB SEAP reporter activity” value ([3]; agonist: LPS (TLR4) 0.1 ug/mL) did it give?
**A.** The value was 1.58.

**Q.** And the “NF-kB SEAP reporter activity” value [3, 4]?
**A.** Its value is 0.9.

**Q.** And the “NF-kB SEAP reporter activity” value [3, 5]?
**A.** The value was 0.5.

**Q.** What about the “NF-kB SEAP reporter activity” value [3, 6] of the same molecule?
**A.** The value was 0.422.

**Q.** Which “NF-kB SEAP reporter activity” value [2, 7] does the source give for `O=C(Nc1ccc(-c2ccnc(Nc3ccc(N4CCOCC4)cc3)n2)cc1)C1CCCN1` (stereo not given) here?
**A.** Its value is 1.6.

**Q.** What about the “NF-kB SEAP reporter activity” value [2, 8] of the same molecule?
**A.** The value was 2.46.

**Q.** With `N#CCNC(=O)c1ccc(-c2ccnc(Nc3ccc(N4CCOCC4)cc3)n2)cc1` (library stock concentration (final ~1000-fold dilution): 10 mM) as the molecule, how does the “NF-kB SEAP reporter activity” value ([3]; agonist: LPS (TLR4) 0.1 ug/mL) read?
**A.** The value was 0.233.

**Q.** What about the “NF-kB SEAP reporter activity” value [3, 4] of the same molecule?
**A.** Its value is 1.01.

**Q.** And the “NF-kB SEAP reporter activity” value [3, 5]?
**A.** Its value is 0.233.

**Q.** And the “NF-kB SEAP reporter activity” value [3, 6]?
**A.** The value was 1.08.

**Q.** What does the source list for `O=C(Nc1ccc(-c2ccnc(Nc3ccc(N4CCOCC4)cc3)n2)cc1)C1CCCN1` (stereo not given) (library stock concentration (final ~1000-fold dilution): 10 mM)?
**A.** NF-kB SEAP reporter activity ([3]; agonist: LPS (TLR4) 0.1 ug/mL): 1.86; NF-kB SEAP reporter activity [3, 4]: 0.272; NF-kB SEAP reporter activity [3, 5]: 1.05; NF-kB SEAP reporter activity [3, 6]: 1.67

**Q.** How did the “NF-kB SEAP reporter activity” value [2, 7] turn out when `N#Cc1cc(-c2ccnc(Nc3ccc(N4CCOCC4)cc3)n2)ccc1OC1CCOCC1` was run?
**A.** The value was 1.85.

**Q.** And the “NF-kB SEAP reporter activity” value [2, 8]?
**A.** The value was 2.02.

**Q.** With `N#Cc1cc(-c2ccnc(Nc3ccc(N4CCOCC4)cc3)n2)ccc1OC1CCOCC1` (library stock concentration (final ~1000-fold dilution): 10 mM) as the molecule, how does the “NF-kB SEAP reporter activity” value ([3]; agonist: LPS (TLR4) 0.1 ug/mL) read?
**A.** The value was 0.526.

**Q.** What about the “NF-kB SEAP reporter activity” value [3, 4] of the same molecule?
**A.** Its value is 1.39.

**Q.** What about the “NF-kB SEAP reporter activity” value [3, 5] of the same molecule?
**A.** Its value is 0.463.

**Q.** What about the “NF-kB SEAP reporter activity” value [3, 6] of the same molecule?
**A.** The value was 3.66.

**Q.** With `N#CCNC(=O)c1ccc(-c2ccnc(Nc3ccc(N4CCOCC4)cc3)n2)cc1` as the molecule, how does the “NF-kB SEAP reporter activity” value [2, 7] read?
**A.** The value was 1.02.

**Q.** What about the “NF-kB SEAP reporter activity” value [2, 8] of the same molecule?
**A.** Its value is 0.925.
